JMJD2A Tudor inh: blocks the human JMJD2A Tudor domain; Potency, µM (top dose mostly 114 µM), for the others: at the highest dose activity change, negative = inhibition, usual class: inhibitors; 390,000 compounds, 4.4% hits; AlphaScreen JMJD2A-Tudor / H3K4me3 peptide binding; O75164; note: % is set by controls: 0 for no effect and ±100 for the full control effect; nearly all actives have a fitted effect of over 50% in size
L3MBTL1 block: inhibitors of human L3MBTL1; Q9Y468; AlphaScreen L3MBTL1–H3K9me1 peptide binding; 230,000 compounds, 0.66% hits; AID 485360; Potency, µM (highest dose often 57.1 µM), without a hit: at the top dose activity, negative = inhibition, actives largely listed as inhibitors; note: % is set by controls: 0 for no effect and ±100 for the full control effect; nearly all actives have a fitted effect of over 60% in size
Target sequence (Q9Y468 whole entry, looked up): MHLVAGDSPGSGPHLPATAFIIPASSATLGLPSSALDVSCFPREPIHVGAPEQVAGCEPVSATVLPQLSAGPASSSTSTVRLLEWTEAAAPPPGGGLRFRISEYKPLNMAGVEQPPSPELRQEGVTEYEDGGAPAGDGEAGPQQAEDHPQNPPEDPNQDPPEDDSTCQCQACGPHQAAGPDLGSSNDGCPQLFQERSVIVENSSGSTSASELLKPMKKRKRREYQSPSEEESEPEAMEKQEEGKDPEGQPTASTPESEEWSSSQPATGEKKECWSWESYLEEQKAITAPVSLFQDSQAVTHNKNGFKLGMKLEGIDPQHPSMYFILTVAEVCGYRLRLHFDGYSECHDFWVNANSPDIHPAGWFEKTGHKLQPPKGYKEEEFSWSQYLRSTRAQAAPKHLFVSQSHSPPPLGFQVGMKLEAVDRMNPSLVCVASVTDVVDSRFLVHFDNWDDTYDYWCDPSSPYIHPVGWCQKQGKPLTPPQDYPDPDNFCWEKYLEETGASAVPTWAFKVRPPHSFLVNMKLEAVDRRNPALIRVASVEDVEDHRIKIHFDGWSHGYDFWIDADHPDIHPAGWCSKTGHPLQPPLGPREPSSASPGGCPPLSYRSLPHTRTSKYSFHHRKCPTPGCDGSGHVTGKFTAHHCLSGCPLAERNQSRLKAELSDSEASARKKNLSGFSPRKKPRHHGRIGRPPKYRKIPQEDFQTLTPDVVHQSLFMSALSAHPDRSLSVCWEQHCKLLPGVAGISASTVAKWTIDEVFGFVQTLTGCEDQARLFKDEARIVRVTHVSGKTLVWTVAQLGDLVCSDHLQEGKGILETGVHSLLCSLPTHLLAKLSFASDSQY
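AlphaScreen proximity signal between nickel-chelate acceptor and streptavidin donor beads (final 10 ug/mL) reports binding of 50 nM L3MBTL1 to 75 nM biotin-H3 K9me1 peptide; complex incubated with compounds 30 min at room temperature; cefsulodin titration as control.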
G9a inh: inhibitors of human histone lysine methyltransferase G9a; G9a H3K9 monomethylation, AlphaScreen, 2 h; 350,000 compounds, 8.8% hits; Q96KQ7; Potency, µM (titrated, usually from 102 µM), inactives show at the highest dose activity, negative = inhibition, hits mostly inhibitors; note: % is set by controls: 0 for no effect and ±100 for the full control effect; nearly all actives have a fitted effect of over 75% in size
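Enzyme 20 nM + cpd, 15 min RT; add b-H3K9 pep 500 nM / SAM 20 uM; 2 h RT; anti-H3K9me1 Ab 0.5 ug/mL + SA donor / anti-rabbit acceptor beads 20 ug/mL each, 10 min; AlphaScreen read.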
BAZ2B block: BAZ2B (human) inhibition; 360,000 compounds, 4.4% hits; AID 504333; Potency, µM (series often up to 114 µM), without a hit: at the highest dose activity change, negative = inhibition, most hits filed as inhibitors; AlphaScreen BAZ2B-H3K14Ac peptide displacement; note: % is set by controls: 0 for no effect and ±100 for the full control effect; nearly all actives have a fitted effect of over 60% in size
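AlphaScreen luminescence quantifies BAZ2B engagement of H3K14Ac peptide; the protein and biotinylated peptide are both at 50 nM final, buffer PBS pH 7.4 with 0.01% Tween-20, all steps at room temperature.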
HP1b chromo inh: HP1-beta chromodomain-methylated histone interaction inhibition. Potency, µM (series often up to 114 µM), for the others: at the highest dose activity change, negative = inhibition, most hits filed as inhibitors. AlphaScreen HP1-beta / biotin-H3K9me3 peptide binding. P83916. AID 540317. 390,000 compounds, 0.56% hits; note: nearly all actives have a fitted effect of over 70% in size
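AlphaScreen: HP1-beta (50 nM) preformed 30 min with biotin-H3(1-18)K9me3 peptide (50 nM) in PBS pH 7.4, 0.01% Tween-20. Compound added for 30 min at RT, then streptavidin donor/nickel chelate acceptor beads (10 ug/mL) for 30 min.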
Sfp inh: blocks B. subtilis Sfp PPTase activity; Biochemical Sfp PPTase activity, qHTS; AID 1490; Q9F4F7; Potency, µM, for inactives: largest response in the series, negative = inhibition, hits mostly inhibitors; 310,000 compounds, 3.5% hits;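 note: the enzyme is Sfp with the accession as filed and its product quenches rhodamine fluorescence; 0% = enzyme reaction without inhibitor and -100% = no enzyme wells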
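Step 1, compound plus 15 nM Sfp-PPTase, 15 min, room temperature. Step 2, add rhodamine-CoA (5 uM) and BHQ-2-YbbR (12.5 uM). Step 3, read 525/598 nm fluorescence at 0 and 30 min.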
* marks the source's active call; other numbers are inactive results; ? = inconclusive; · = no result shown; [ ] = remark or other dose. Hits are enriched below; roughly 12% of the tested compounds scored in any of these assays. Calls come from the whole dose curve; as a rule, active = well fitted curve in the direction sought with a large enough effect; inconclusive = small, poorly fitted or top-dose-only effect, or another doubt; inactive = no such curve, though single readings can be large; an effect the other way counts as inactive or inconclusive. Potency is the fitted concentration of half-maximal effect.

SMILES	JMJD2A Tudor inh	L3MBTL1 block	G9a inh	BAZ2B block	HP1b chromo inh	Sfp inh
CCOC(=O)c1cccc(NS(=O)(=O)c2cc(-c3cnc(C4CC4)o3)ccc2C)c1	-26%	·	-7%[12.7 µM]	-26%	15%	·
COc1ccc(N(CC(=O)N2CCc3ccccc3C2)S(=O)(=O)c2ccc(C)cc2)cc1Cl	-20%	·	?	-6%	5%	·
O=C1SC(SCc2ccccc2)=N/C1=C\c1ccc(C(=O)O)cc1	?	?	·	?	-11%	56µM*
O=C(O)c1ccc(N2C(=O)/C(=C/C=C/c3ccccc3)SC2=S)cc1	?	-2%	45µM*	?	-14%	6%
Cc1cc(C(=O)c2ccccc2)cc(C)c1O	-3%	·	·	·	25%	·
COc1ccc(NC(=O)c2c(NC(=O)COc3ccccc3)sc3c2CCC(C)C3)cc1 (stereo unspecified)	-2%	·	-45%[59 µM]	5%	23%	·
CCC1CCCCN1S(=O)(=O)c1ccc(N2CCCCS2(=O)=O)cc1 (stereo unspecified)	-8%	·	10%[59 µM]	-10%	13%	·
CCCNC(=O)c1ccccc1SCc1c(C)noc1C	1%	·	25µM*	79µM*	53%	-11%
COc1ccc(CNC(=O)COC(=O)c2cncc(Br)c2)cc1	-14%	8%	40µM*	-17%	29%	14%
Cc1ccc(C(=O)Nc2ccccc2C(=O)O)cc1S(=O)(=O)NC1CCCCC1	-21%	·	71µM*	56µM*	24%	7%
O=C(NC(=S)Nc1ccc(F)c([N+](=O)[O-])c1)c1ccccc1F	-9%	-11%	45µM*	-34%	25%	-11%
CCCN(CCC)C(=O)Cc1coc2ccc3ccccc3c12	7%	·	50µM*	-4%	34%	18%
Clc1ccccc1Cc1noc(CN2CCSCC2)n1	1%	12%	19%[12.7 µM]	-6%	26%	4%
Cc1ccc(NC(=O)CSc2nc3c(c(=O)[nH]2)CCC3)cc1Cl	-22%	·	-44%[59 µM]	-13%	5%	·
CCOC12NC(=O)CC(=O)N1C(c1ccccc1)=CS2 (stereo unspecified)	-16%	0%	50µM*	-37%	13%	-10%
Cc1cc(=O)n2[nH]c(C(=O)O)nc2n1	8.9µM*	-2%	?	?	-27%	?
CCOC(=O)c1ccc(NC(=O)CSc2nnc(CCc3ccc(C)o3)n2-c2ccccc2)cc1	-17%	-11%	45µM*	-29%	12%	16µM*
CC(=O)Nc1ccc(NC(=O)/C(=C/c2ccco2)NC(=O)c2ccccc2)cc1	-26%	0%	·	-37%	-11%	18µM*
CCOC(=O)c1c(-c2ccc(OC)cc2)csc1NC(=O)CCN1CCOCC1	20µM*	-1%[2.29 µM]	3.5µM*	22µM*	?	35µM*
COc1cccc(NC(=O)C(=O)NCC(c2ccc3c(c2)OCO3)N2CCOCC2)c1 (stereo unspecified)	-6%	·	-21%[59 µM]	-3%	26%[57 µM]	·
CCSC1=C(C#N)C(c2ccccc2Cl)C(C(=O)c2cccs2)C(O)(C(F)(F)F)N1 (stereo unspecified)	-17%[57.1 µM]	-16%	10µM*	-8%	45%	3%
Cc1ccc(OCC(=O)N/N=C/C=C/c2ccco2)c(Br)c1	?	·	45µM*	-29%	-10%	50µM*
O=C(CSc1n[nH]c(-c2ccccn2)n1)Nc1ccccc1	4µM*	·	·	?	47%	-19%
COc1cccc(C(=O)NCCS(=O)(=O)NCc2ccc3c(c2)OCO3)c1	-23%	-3%	40µM*	0%	-5%	·
Cc1cc(-c2nnc(SCC(=O)Nc3cccc(Cl)c3)n2N)n[nH]1	-2%	·	3%	56µM*	45%	3%
SMILES	JMJD2A Tudor inh	L3MBTL1 block	G9a inh	BAZ2B block	HP1b chromo inh	Sfp inh
COc1ccccc1N1CCN(C(CNS(=O)(=O)c2cccs2)c2cccnc2)CC1 (stereo unspecified)	-33%	-4%	50µM*	-6%	5%	1%
CCCCCNc1nc2c(-c3ccccc3)nnn2c2ccccc12	-10%	·	11%[59 µM]	-2%	37%	·
CCC(CC)COC(=O)C1=C(C)NC(=O)NC1c1ccc(N(C)C)cc1 (stereo unspecified)	?	-29%	16µM*	?	-10%	27%
Cc1cccc(Nc2nnc(SC/C(O)=C(\C#N)c3nc4ccccc4[nH]3)s2)c1C	-36%	-6%	?	-4%	-4%	4%
CC(C)C1=C2OC(N)=C(C#N)C(C#N)=C2C(C)CC1 (stereo unspecified)	-3%	-9%	?	-33%	34%	79µM*
CC1CCN(c2ccc(-c3cccc(NS(=O)(=O)c4cccs4)c3)nn2)CC1	-33%	·	9%[59 µM]	-14%	2%[57 µM]	·
COc1ccc(-c2cc(C(F)(F)F)nc(SCCC(=O)Nc3cccc(O)c3)n2)cc1	-22%	·	-1%[59 µM]	-5%	27%	·
COc1ccccc1NS(=O)(=O)c1ccc2[nH]c(=S)oc2c1	-24%	1%	·	·	12%	·
CCOc1ccc(NC(=O)C2CSC(c3ccncc3)=N2)cc1 (stereo unspecified)	-7%	5%	50µM*	-5%	27%	-11%
O=C(c1nn2c(C(F)(F)F)cc(-c3ccco3)nc2c1Br)N1CCCc2ccccc21	-13%[57.1 µM]	-5%	18µM*	2%	1%	-19%
Cc1oncc1C(=O)NC(C)C	6%	·	45µM*	4%	38%	25%
NC(=O)C1CCCN(C(=O)c2ccc(-c3cccc(Cl)c3Cl)o2)C1 (stereo unspecified)	-22%	4%	?	-20%	-18%	·
CCOC(=O)c1cc(S(=O)(=O)NCc2ccc(OC)cc2)[nH]n1	?	·	13µM*	?	8%[57 µM]	·
CC(=O)Oc1ccc2occ(/C=N/c3cc(=O)[nH]c(=S)[nH]3)c(=O)c2c1	-21%[11.4 µM]	·	11µM*	-29%	-18%	-28%
COc1ccc(C)cc1N(C(=O)c1ccccc1)c1nc2ccccc2s1	0%	-8%	-12%[59 µM]	5%	36%	4%
Cc1[nH]c2ccccc2c1C(C[N+](=O)[O-])c1cccc(O)c1 (stereo unspecified)	-30%	-15%	?	-38%	9%	6%
COc1ccc(NC(=O)CN2CCN(Cc3ccccc3Cl)S2(=O)=O)cc1Cl	3%	·	-1%[59 µM]	1%	37%	·
